The whole screen tested about 85,000 compounds, of which about 5,100 (6%) were called active. The full list was thinned out, with actives kept by preference. Unmarked numbers belong to inactive results.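 Rule for the calls: active = viability at or below 40%; inactive = viability above 40%.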

This experiment is described as follows: H69AR cell viability reduction – human, 86K library, primary screen (AID 598).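 Note: multidrug resistant small cell line overexpressing MRP-1 efflux transporter; 100% = mean luminescence of untreated control wells.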 The note with it: H69AR lung tumor viability, ATP luminescence, 72 h; at 10 µM; active compounds read low.
The term viability denotes a read-out of living cells in per cent, often relative to untreated cells. Turning to `CCOC(=O)NCc1ccc2c(c1)OCO2`, the viability is 113%.
As for `Cc1ccc(C(C(=O)NC2CCCC2)N(Cc2ccco2)C(=O)CCC(=O)Nc2ccccn2)cc1` (configuration not stated), the viability is 69.7%.
The figure for `COc1ccc(NC(=O)CC2COc3ccccc3O2)c(OC)c1` (configuration not stated) is 105%.
The figure for `COc1ccc(/C=C/C(=O)Nc2c(C)nn(C)c2C)cc1COc1ccc(Br)cc1` is 57.5%.
For `O=C(CCCn1c(SCC(=O)c2ccc(F)cc2)nc2ccccc2c1=O)NCc1ccco1`, the viability was 58.2%.
The figure for `CN(Cc1ccccc1)C(=O)CCNC(=O)Cn1cnc2ccccc2c1=O` is 93.7%; for `O=S(=O)(NN=C1CCCCCCC1)c1ccc(Br)cc1` it is 88.9%; for `CS(=O)(=O)N(CC(O)Cn1c2ccccc2c2ccccc21)c1cccc2ccccc12` (configuration not stated) it is 1.71% (active).
The figure for `Cc1cccc(Cn2c(N3CCN(c4ccccc4)CC3)nc3c2c(=O)n(C)c(=O)n3C)c1` is 72.4%.
With `Nc1c(C(=O)NCc2ccccc2)nnn1Cc1cccc(Cl)c1` the figure was 26.7% (active).
As for `COc1ccc(-c2nn(-c3ccccc3)cc2C(=O)Nc2nc(CC(C)=O)ns2)cc1`, the viability is 86.5%.
`COc1ccc(C2=NOC3(CC(=O)N(c4ccc(C)cc4)C3=O)C2)cc1` (configuration not stated): the viability is 98.4%.
The figure for `C#CCNc1nc(C(C)C)nc2c1nnn2Cc1ccccc1F` is 104%; for `CC1(C)Cc2cccc(OCC(N)=O)c2O1` it is 102%; for `O=C(c1cn(-c2ccccc2)nc1-c1cccnc1)N1CCCCC1` it is 90.8%.
For `CC(NC(=O)CSc1nc2c(cc1C#N)CN(C)CC2)c1ccccc1` (configuration not stated), the viability is 15.6% (active).
With `Cc1ccc2cc(C#N)c(SCC(=O)NCC3CCCO3)nc2c1C` (configuration not stated) the figure was 91.2%; with `CCCCNC(=O)CSc1nnc(-c2ccco2)n1C`, 81.6%; with `Cc1noc(COc2ccccc2OCc2onc(C)c2Cl)c1Cl`, 93.3%.
With `Cc1nnc(OCC(=O)NCCC2=CCCCC2)c2ccccc12` the figure was 101%; with `CCn1c(SCC(=O)NCC2CCCO2)nc2cc(S(=O)(=O)N3CCCCC3)ccc21` (configuration not stated), 96.9%; with `Cc1ccc(C(C(=O)NC2CCCCC2)N(C(=O)c2csnn2)C2CC2)o1` (configuration not stated), 95.7%.
As for `Cn1c(=O)n(C)c2cc(S(=O)(=O)N3CCCc4ccccc43)ccc21`, the viability was 21.1% (active).
With `Cc1noc(C)c1S(=O)(=O)N(CC(=O)Nc1ccc2c(c1)OCCO2)c1ccc(C(C)C)cc1`, the viability was 56.8%.
With `CCOC(=O)c1sc(C)c2c1NC(C)(c1cccc3ccccc13)NC2=O` (configuration not stated) the figure was 103%; with `CCCc1nc2scc(-c3ccc(C)cc3)c2c(=O)n1N`, 46.1%; with `C=CCOC(=O)C1=C(C)NC(SCC(=O)OCC)=C(C#N)C1c1ccc(C)cc1` (configuration not stated), 61.6%.
`CCOC(=O)c1ccc2c(c1)nc(C)n2CC`: the viability was 113%.
With `CC(C)(C)n1nnnc1C(c1ccc(F)cc1)N1CCN(Cc2ccc3c(c2)OCO3)CC1` (configuration not stated) the figure was 81.2%; with `Oc1ccc(-c2onc3ccc(Cl)cc23)cc1`, 98.2%; with `CN(c1nc2ccccc2n2c(-c3ccco3)nnc12)S(=O)(=O)c1ccccc1`, 96.1%.
The figure for `CCn1c(SCC(=O)Nc2cccc(F)c2)nnc1-c1cc2cc(Br)ccc2o1` is 34.7% (active); for `CC(C)CC(N=C1NC(C)(C)Cc2ccccc21)C(=O)O` (configuration not stated) it is 108%; for `Cc1sc2nc(SCC(N)=O)n(C)c(=O)c2c1C` it is 84.1%.
With `COC(=O)c1ccccc1Oc1c(F)c(F)nc(N2CCOCC2)c1F` the figure was 67.1%; with `COc1ccc(-c2cc(C(F)(F)F)nc(NCc3cccnc3)n2)cc1`, 92.9%; with `COc1ccc(-n2ncc3c(N4CCc5ccccc54)ncnc32)cc1`, 43.4%.
Take `COC(=O)c1cc(OC)ccc1-c1ccc(OC)cc1`: the viability is 29.3% (active).
The figure for `COC(=O)CSc1nc(C)c2ccc(OC)cc2n1` is 86.5%; for `CNC(=S)N1N=C(c2ccccc2)CC1c1ccc(Br)cc1` (configuration not stated) it is 76.7%.
The figure for `COc1ccc(C2C(C(C)=O)=C(O)C(=O)N2Cc2cccnc2)cc1` (configuration not stated) is 99.2%; for `C=C(Cl)COC(=O)C1C2C=CC(C2)C1C(=O)O` (configuration not stated) it is 101%.
With `CCn1c2ccccc2c2cc(NC(=S)N3CCOCC3)ccc21` the figure was 20.1% (active); with `CCN(CC)CCCNC(=O)CCc1ccccc1`, 97.4%; with `C=CCn1c(SCC(=O)Nc2nc3ccccc3s2)nnc1-c1ccccc1O`, 27.4% (active).
Take `O=C(c1cc2c(s1)CCC2)N1CCN(c2ccccc2)CC1`: the viability was 39.4% (active).
Turning to `Cc1ccc(S(=O)(=O)N2CCN(S(=O)(=O)N3CCOCC3)CC2)cc1`, the viability was 93.1%.
With `CCOC(=O)c1cccc(NC(=O)CN(c2ccc(C)cc2)S(=O)(=O)c2c(C)noc2C)c1`, the viability is 24% (active).
In the case of `O=C(CN1CCOCC1)Nc1cc(Cl)ccc1Cl`, the viability was 93.4%.
The figure for `COc1ccc(C(=O)c2oc3ccc(Br)cc3c2NC(C)=O)cc1` is 37.9% (active); for `C/C=C/C(=O)OCC(=O)Nc1ccc(F)cc1Cl` it is 98.4%.
Take `CN(C)S(=O)(=O)c1ccc(NC(=O)COC(=O)c2n[nH]c3ccccc23)cc1`: the viability was 78.6%.
With `Cc1cc(C)c(S(=O)(=O)N2C=CC(C(F)(F)F)=NCC2)c(C)c1` the figure was 109%; with `O=C(COC(=O)c1n[nH]c2ccccc12)NCc1ccccc1`, 96.7%; with `Cc1ccc(NC(=O)CCN2CCc3ccccc3C2)cc1`, 79.4%.
`CC(C)c1nc2ccc(C(=O)O)cc2[nH]1`: the viability was 94.4%.
With `COC(=O)c1cc2nc(-c3ccccc3)cc(C(F)(F)F)n2n1`, the viability is 90.6%.
For the compound `COc1ccc(Nc2oc(-c3ccccc3Cl)nc2C#N)cc1`, the viability is 14.3% (active).
With `O=C(Nc1nncs1)c1cccc(S(=O)(=O)N2CCCCC2)c1` the figure was 94.8%; with `CCCCNC(=O)C1CCCN(S(=O)(=O)c2ccc(S(=O)(=O)NCC(C)C)cc2)C1` (configuration not stated), 90.8%; with `O=C(O)CSCc1ccc(C(=O)O)o1`, 96.9%.
As to `Cc1ccc(-c2noc(CSc3nnc(-c4ccncc4)n3-c3ccc(F)cc3)n2)cc1`, the viability is 27.9% (active).
The figure for `CC(=O)c1cccc(NC(=O)Nc2ccc(C)cc2)c1` is 95.3%.
With `CC(C)CCNc1nc(N2CCCC2)c2c(c1C#N)CCN(C)C2` the figure was 1.84% (active); with `Nc1c(C(=O)NCc2ccccc2)sc2nc3c(cc12)C(=O)CCC3`, 65.5%; with `Cc1nc2ccccc2n1C(=O)N1CCOCC1`, 82.5%.
Turning to `CN(C)C(=O)c1cc(Br)ccc1Cl`, the viability is 100%.
Take `O=C(Nc1ccccc1-c1nnn(CC(=O)N2CCCc3ccccc32)n1)c1cccc(Cl)c1`: the viability was 102%.
With `Cn1c(-c2ccco2)nc2cc3ccccc3cc21`, the viability was 37.4% (active).
With `COc1ccc(C(=O)Nc2ccc(F)cc2F)cc1` the figure was 94.2%.
The figure for `COC(=O)c1cc(NC(=O)CC2C(=O)NCCN2C(=O)c2ccc(F)cc2)cc(C(=O)OC)c1` (configuration not stated) is 80%; for `O=C(NC1=NCCS1)c1ccc(Cl)s1` it is 93.3%; for `Cc1ccc(NC(=O)N2CCC(O)(c3cccnc3)CC2)cc1` it is 78.4%.
Regarding `Cc1cccc(NC(=O)Nc2cccc(Oc3c(F)c(F)c(F)c(F)c3F)c2)c1`, the viability is 8.13% (active).
With `Cc1cc(=O)oc2cc(NC(=O)C3CC(=O)N(Cc4ccccc4)C3)ccc12` (configuration not stated) the figure was 96.1%; with `Cc1cc(C)c(NC(=O)CN2CCOCCOCCOCCOCC2)c(C)c1`, 97.2%; with `CCOc1nc(-c2ccc(OC)cc2)ccc1-c1noc(-c2cc(OC)c(OC)c(OC)c2)n1`, 13.9% (active).
For `CCOc1ccc(C(O)Cc2nc3ccccc3n2C)cc1` (configuration not stated), the viability is 96.6%.
With `Cc1cccc(NC(=O)/C(=C\c2ccco2)NC(=O)c2ccccc2)c1` the figure was 85.2%; with `O=C(NCc1ccccc1)C1CCCN(S(=O)(=O)c2cccs2)C1` (configuration not stated), 95.6%; with `CC(C)C(=O)N1c2ccccc2NC2=C(C(=O)CCC2)C1c1ccc(N(C)C)cc1` (configuration not stated), 74.9%.
The figure for `CCOC(=O)c1nnn(-c2nonc2-n2cccc2)c1CN1CCC(C(=O)OCC)CC1` is 70.5%; for `CCCOC(=O)c1[nH]c2c(c1C)C(=O)CC(c1cccs1)C2` (configuration not stated) it is 34.2% (active); for `C/C=C/C(=O)Nc1nnc(C(C)C)s1` it is 96.5%.
With `CC1=CC(=O)C=CC1(C)C(Cl)(Cl)Cl` (configuration not stated) the figure was 105%; with `C=C(C)CSc1nnc(-c2ccc(C)cc2)n1N`, 99.4%; with `Cc1cccc(NC(=O)c2sc3nc4c(c(-c5ccco5)c3c2N)CCC4)c1`, 78.6%.
`O=C(CCS(=O)(=O)c1ccccc1)Nc1nc2c(s1)CCCC2`: the viability is 17.5% (active).
For `CCCCN1C(=O)/C(=C2/C=CC=CN2C)SC1=S`, the viability is 90.2%.
`COc1ccc(C(C#N)Nc2ccc(C)cc2)cc1` (configuration not stated): the viability was 89.5%.
With `CCCCC(C(=O)OCC(=O)c1ccc(OC)cc1)N1C(=O)c2ccccc2C1=O` (configuration not stated) the figure was 95%.
As to `CCOC(=O)CN1C(=O)C(=O)c2cc(C)ccc21`, the viability is 20.2% (active).
With `Cc1nc(NC(=O)CN(C)S(=O)(=O)c2ccc(Cl)cc2)sc1C` the figure was 61.4%; with `COc1ccc(C)cc1S(=O)(=O)NCCc1ccccc1`, 96%; with `CCCCNC(=O)C1CCCNC1=O` (configuration not stated), 98.9%.
With `CCOC(=O)C1CCN(C(c2cc3cc(C)cc(C)c3[nH]c2=O)c2nnnn2C2CCCCC2)CC1` (configuration not stated) the figure was 6.09% (active).
Take `CCCc1nc2ccccc2c(=O)n1NC(=O)c1c(O)c2ccccc2[nH]c1=O`: the viability is 86.6%.
